# Reference: PubChem BioAssay (Tox21)
# Where “and” joins values, the source holds several entries; their conditions need not be identical. Identical values can stand only once. Inconclusive results are not listed. Entries that show only a call come without a potency. Calls of active or inactive are those of the source. Unless noted, the call rests on the fitted dose curve; in most records, active means well fitted curve in the direction sought with a large enough effect in the repeat runs; inconclusive means weak or mixed curves; inactive means no such curve, though single readings can be large; an effect the other way counts as inactive or inconclusive.
# How the values were obtained:
# [1] = molecular target: Acetylcholinesterase (Homo sapiens) (UniProt P22303); test: Acetylcholinesterase (AChE) small molecule antagonists: colormetric cell-based qHTS assay (AID 1347395; calls by dose curve; further: nearly all actives have a fitted effect of over 30% in size)
# Acetylcholinesterase (Homo sapiens), sequence (P22303 whole entry, looked up): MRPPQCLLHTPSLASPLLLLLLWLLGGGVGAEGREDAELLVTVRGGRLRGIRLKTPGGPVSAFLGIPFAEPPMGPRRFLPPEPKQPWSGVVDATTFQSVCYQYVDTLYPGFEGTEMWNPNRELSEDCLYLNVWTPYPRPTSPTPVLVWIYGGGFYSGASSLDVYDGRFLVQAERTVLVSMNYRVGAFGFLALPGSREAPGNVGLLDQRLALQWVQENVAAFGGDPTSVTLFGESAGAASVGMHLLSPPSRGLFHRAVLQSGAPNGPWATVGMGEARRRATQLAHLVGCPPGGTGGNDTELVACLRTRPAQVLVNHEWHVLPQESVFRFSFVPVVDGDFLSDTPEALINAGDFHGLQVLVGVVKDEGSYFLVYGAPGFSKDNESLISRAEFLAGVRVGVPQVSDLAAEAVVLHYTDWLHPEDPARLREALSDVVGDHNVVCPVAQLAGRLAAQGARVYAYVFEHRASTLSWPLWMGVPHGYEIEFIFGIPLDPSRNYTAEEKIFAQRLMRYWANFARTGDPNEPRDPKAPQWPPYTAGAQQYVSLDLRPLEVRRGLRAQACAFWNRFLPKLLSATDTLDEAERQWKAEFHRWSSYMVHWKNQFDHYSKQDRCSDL
# Summary of the method: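 AChE inhibition read colorimetrically via DTNB–thiocholine in SH-SY5Y cells. Compound 30 min, substrate 90 min, both 37 C.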
# [2] = molecular target: Acetylcholinesterase (Homo sapiens) (UniProt P22303); test: Acetylcholinesterase (AChE) small molecule antagonists: enzyme-based qHTS assay (AID 1347397; calls by dose curve; further: nearly all actives have a fitted effect of over 55% in size); details: Potency: AChE enzyme activity inhibition
# Summary of the method: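 Enzyme inhibition was scored from DTNB-detected thiocholine formed by recombinant human AChE acting on acetylthiocholine. The 30 min compound preincubation and 10 min substrate reaction were both run at room temperature, with DMSO as vehicle control.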
# [3] = molecular target: Acetylcholinesterase (Homo sapiens) (UniProt P22303); test: Acetylcholinesterase (AChE) small molecule antagonists: fluorescence cell-based qHTS assay (AID 1347398; calls by dose curve; further: nearly all actives have a fitted effect of over 50% in size); details: Potency: AChE activity
# Summary of the method: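 Endogenous acetylcholinesterase of SH-SY5Y neuroblastoma cells is measured in situ. After overnight attachment and 30 min compound exposure, cells receive acetylthiocholine and Thiolite Green; fluorescence is read after 40 min at room temperature.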
# [4] = molecular target: Acetylcholinesterase (Homo sapiens) (UniProt P22303); test: Acetylcholinesterase (AChE) small molecule antagonists: enzyme-based qHTS assay with human liver microsomes (AID 1347399; calls by dose curve; further: nearly all actives have a fitted effect of over 60% in size); details: Potency: qHTS inhibition
# Summary of the method: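 Recombinant human AChE (50 mU/mL in the enzyme mix) and human liver microsomes (0.25 mg/mL final) were preincubated with compound and NADPH (0.25 mg/mL final) for 30 min at 37 C. Acetylthiocholine/DTNB was then added; thiocholine was read colorimetrically after 10 min at room temperature.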
# [5] = molecular target: Cytochrome P450 2C9 (Homo sapiens) (UniProt P11712); test: Cytochrome P450 Family 2 Subfamily C Member 9 (CYP2C9) small molecule antagonists: luciferase reporter qHTS assay (AID 1671198); further: nearly all actives have a fitted effect of over 50% in size
# Cytochrome P450 2C9 (Homo sapiens), sequence (P11712 whole entry, looked up): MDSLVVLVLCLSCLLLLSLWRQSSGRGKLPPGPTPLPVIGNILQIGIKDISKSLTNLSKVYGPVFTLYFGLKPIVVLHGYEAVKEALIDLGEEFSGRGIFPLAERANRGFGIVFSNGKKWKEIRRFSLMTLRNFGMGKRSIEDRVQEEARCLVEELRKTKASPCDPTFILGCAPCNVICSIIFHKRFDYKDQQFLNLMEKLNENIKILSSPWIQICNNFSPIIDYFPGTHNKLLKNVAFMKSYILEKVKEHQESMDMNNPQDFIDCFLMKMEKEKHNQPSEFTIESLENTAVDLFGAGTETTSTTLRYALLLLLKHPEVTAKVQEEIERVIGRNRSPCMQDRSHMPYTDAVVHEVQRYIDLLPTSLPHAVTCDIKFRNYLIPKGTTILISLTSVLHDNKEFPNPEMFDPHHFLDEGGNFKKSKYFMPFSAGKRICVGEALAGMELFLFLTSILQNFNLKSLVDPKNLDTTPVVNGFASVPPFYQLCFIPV
# Summary of the method: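 P450-Glo proluciferin substrate with CYP2C9 enzyme; 10 min RT preincubation, then NADPH regeneration 1 h at 37C; luciferin detection reagent 20 min RT, luminescence in relative luminescence units.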
# [6] = molecular target: Cytochrome P450 1A2 (Homo sapiens) (UniProt P05177); test: Cytochrome P450 Family 1 Subfamily A Member 2 (CYP1A2) small molecule antagonists: luciferase reporter qHTS assay (AID 1671199); further: nearly all actives have a fitted effect of over 50% in size
# Cytochrome P450 1A2 (Homo sapiens), sequence (P05177 whole entry, looked up): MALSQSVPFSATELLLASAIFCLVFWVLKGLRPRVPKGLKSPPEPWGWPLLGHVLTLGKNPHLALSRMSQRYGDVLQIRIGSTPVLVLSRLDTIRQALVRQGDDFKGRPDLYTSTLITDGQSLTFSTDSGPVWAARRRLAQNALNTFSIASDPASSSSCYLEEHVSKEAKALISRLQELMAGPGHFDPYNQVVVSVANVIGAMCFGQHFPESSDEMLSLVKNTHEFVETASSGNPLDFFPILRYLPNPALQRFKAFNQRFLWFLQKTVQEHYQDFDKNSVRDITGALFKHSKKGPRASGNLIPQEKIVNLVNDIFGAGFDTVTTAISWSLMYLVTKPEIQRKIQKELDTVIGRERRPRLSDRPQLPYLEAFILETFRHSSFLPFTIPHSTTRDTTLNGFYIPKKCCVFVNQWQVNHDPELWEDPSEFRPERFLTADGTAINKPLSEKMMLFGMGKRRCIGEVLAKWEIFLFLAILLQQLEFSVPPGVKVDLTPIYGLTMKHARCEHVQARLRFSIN
# Summary of the method: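 Inhibition of CYP1A2 conversion of proluciferin to luciferin, detected by luminescence. Reaction run 1 h at room temperature with NADPH regeneration after brief compound preincubation.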
# [7] = molecular target: Voltage-gated inwardly rectifying potassium channel KCNH2 (Homo sapiens) (UniProt Q12809); test: Human Ether-a-go-go-Related Gene (hERG) channel small molecule antagonists: fluorescence cell-based qHTS assay (AID 1671200); further: nearly all actives have a fitted effect of over 50% in size
# Voltage-gated inwardly rectifying potassium channel KCNH2 (Homo sapiens), sequence (Q12809 whole entry, looked up): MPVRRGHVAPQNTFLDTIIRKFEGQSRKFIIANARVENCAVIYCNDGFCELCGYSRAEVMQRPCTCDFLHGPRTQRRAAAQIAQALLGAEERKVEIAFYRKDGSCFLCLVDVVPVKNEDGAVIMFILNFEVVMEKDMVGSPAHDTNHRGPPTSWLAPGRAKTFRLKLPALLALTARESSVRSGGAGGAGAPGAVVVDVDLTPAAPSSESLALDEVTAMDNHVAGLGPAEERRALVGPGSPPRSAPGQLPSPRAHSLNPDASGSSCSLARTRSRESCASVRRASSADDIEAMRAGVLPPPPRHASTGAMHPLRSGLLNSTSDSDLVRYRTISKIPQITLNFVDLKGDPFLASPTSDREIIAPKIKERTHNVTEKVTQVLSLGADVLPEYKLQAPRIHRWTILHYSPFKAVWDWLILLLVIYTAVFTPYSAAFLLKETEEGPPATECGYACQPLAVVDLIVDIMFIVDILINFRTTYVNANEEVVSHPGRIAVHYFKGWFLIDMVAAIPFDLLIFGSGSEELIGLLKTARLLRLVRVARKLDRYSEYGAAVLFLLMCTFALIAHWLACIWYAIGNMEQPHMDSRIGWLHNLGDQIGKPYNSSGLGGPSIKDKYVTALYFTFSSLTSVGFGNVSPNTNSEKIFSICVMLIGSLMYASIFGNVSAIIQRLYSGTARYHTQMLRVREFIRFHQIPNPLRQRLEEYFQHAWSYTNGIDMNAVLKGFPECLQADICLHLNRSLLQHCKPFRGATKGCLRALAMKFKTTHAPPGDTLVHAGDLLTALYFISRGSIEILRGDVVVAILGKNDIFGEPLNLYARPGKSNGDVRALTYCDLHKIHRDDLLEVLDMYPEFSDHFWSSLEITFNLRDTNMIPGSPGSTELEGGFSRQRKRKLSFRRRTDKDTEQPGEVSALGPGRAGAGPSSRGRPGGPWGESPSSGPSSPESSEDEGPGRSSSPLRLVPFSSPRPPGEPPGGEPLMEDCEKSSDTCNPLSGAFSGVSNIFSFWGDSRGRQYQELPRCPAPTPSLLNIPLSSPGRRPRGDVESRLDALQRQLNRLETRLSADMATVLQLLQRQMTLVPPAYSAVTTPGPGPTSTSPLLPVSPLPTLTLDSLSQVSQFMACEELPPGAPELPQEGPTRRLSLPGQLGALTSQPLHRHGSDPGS
# Summary of the method: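 Kinetic two-minute fluorescence traces, sampled at 1 s, were collected following thallium stimulus of U2OS cells (1000 per well) that had been cultured overnight at 37 C and loaded with FluxOR II.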
# [8] = molecular target: Cytochrome P450 3A4 (Homo sapiens) (UniProt P08684); test: Cytochrome P450 Family 3 Subfamily A Member 4 (CYP3A4) small molecule antagonists: luciferase reporter qHTS assay (AID 1671201); further: nearly all actives have a fitted effect of over 50% in size
# Cytochrome P450 3A4 (Homo sapiens), sequence (P08684 whole entry, looked up): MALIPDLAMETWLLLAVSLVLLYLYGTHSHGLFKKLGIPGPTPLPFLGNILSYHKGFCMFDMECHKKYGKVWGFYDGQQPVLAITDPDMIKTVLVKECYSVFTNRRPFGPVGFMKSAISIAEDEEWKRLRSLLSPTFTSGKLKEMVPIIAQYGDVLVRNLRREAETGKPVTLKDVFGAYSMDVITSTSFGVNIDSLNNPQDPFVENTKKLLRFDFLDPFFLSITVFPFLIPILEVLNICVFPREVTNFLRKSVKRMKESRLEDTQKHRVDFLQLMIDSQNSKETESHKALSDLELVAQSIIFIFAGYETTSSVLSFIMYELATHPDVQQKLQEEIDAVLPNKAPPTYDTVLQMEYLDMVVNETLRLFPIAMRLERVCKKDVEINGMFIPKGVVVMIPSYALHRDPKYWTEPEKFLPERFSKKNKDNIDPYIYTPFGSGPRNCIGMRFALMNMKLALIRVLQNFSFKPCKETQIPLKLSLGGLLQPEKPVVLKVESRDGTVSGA
# Summary of the method: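 Proluciferin-to-luciferin conversion by CYP3A4, NADPH-regenerated, 1 h RT; luminescence read as RLU. Ketoconazole as control.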
# [9] = molecular target: Cytochrome P450 2D6 (Homo sapiens) (UniProt P10635); test: Cytochrome P450 Family 2 Subfamily D Member 6 (CYP2D6) small molecule antagonists: luciferase reporter qHTS assay (AID 1671196); further: nearly all actives have a fitted effect of over 50% in size
# Cytochrome P450 2D6 (Homo sapiens), sequence (P10635 whole entry, looked up): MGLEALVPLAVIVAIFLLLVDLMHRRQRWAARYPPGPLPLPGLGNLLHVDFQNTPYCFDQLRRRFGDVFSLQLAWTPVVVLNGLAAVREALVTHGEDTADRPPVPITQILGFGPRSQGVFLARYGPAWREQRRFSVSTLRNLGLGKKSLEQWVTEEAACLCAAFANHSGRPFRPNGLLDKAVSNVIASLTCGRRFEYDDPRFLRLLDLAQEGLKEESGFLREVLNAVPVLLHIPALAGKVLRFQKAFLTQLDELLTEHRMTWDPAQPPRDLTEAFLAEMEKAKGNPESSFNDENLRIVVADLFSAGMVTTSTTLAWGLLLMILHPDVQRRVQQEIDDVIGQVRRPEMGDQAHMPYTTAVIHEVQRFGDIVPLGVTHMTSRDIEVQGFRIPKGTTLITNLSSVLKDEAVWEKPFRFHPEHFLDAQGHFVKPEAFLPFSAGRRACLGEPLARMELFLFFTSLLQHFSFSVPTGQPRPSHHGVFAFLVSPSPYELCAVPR
# Summary of the method: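 P450-Glo format: CYP2D6 converts a proluciferin substrate to luciferin in an NADPH-driven reaction lasting 1 h at room temperature. Light output, proportional to CYP2D6 activity, reflects interference by test chemicals.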
# [10] = molecular target: Cytochrome P450 2C19 (Homo sapiens) (UniProt P33261); test: Cytochrome P450 Family 2 Subfamily C Member 19 (CYP2C19) small molecule antagonists: luciferase reporter qHTS assay (AID 1671197); further: nearly all actives have a fitted effect of over 65% in size
# Cytochrome P450 2C19 (Homo sapiens), sequence (P33261 whole entry, looked up): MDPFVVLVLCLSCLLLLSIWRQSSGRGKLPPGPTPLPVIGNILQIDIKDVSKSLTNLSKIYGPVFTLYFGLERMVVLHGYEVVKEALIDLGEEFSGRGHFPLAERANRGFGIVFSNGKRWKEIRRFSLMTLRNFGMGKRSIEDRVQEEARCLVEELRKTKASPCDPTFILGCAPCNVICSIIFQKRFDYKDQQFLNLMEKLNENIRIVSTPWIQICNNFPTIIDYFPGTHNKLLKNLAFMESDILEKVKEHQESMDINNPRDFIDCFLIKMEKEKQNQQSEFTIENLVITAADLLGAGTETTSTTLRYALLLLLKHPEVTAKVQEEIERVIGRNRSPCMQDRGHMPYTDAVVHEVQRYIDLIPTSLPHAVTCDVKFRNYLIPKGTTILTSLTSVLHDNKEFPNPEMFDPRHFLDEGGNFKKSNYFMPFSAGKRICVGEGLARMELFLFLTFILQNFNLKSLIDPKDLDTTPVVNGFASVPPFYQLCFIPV
# Summary of the method: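 Compounds were tested on CYP2C19 activity via proluciferin conversion to luciferin. The 37C, 1 h reaction followed NADPH addition; detection reagent stopped it.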
# Potency means the concentration at half of the fitted maximal effect.
SMILES,Potency [1],Potency [2],Potency [3],Potency [4],Potency [5],Potency [6],Potency [7],Potency [8],Potency [9],Potency [10]
CN1C[C@H](CNC(=O)OCc2ccccc2)C[C@@H]2c3cccc4c3c(cn4C)C[C@H]21,3.47 µM (active),7.76 µM (active),0.871 µM (active),30.9 µM (active),inactive,inactive,3.38 µM (active),inactive,,
O=C(O)CC(Cl)C(=O)O (stereo unspecified),inactive,,inactive,inactive,inactive,inactive,inactive,inactive,inactive,
O=Cc1ccc(Cl)cc1Cl,inactive,,inactive,inactive,inactive,inactive,inactive,inactive,inactive,
CC(Cl)C(C)Cl (stereo unspecified),inactive,,inactive,inactive,inactive,inactive,inactive,inactive,inactive,inactive
O=[N+]([O-])c1ccc(F)c([N+](=O)[O-])c1,inactive,inactive,inactive,inactive,32 µM (active),inactive,inactive,inactive,,
COc1cc(Cl)c(OC)cc1Cl,inactive,,inactive,inactive,71 µM (active),12.6 µM (active),inactive,15.9 µM (active),inactive,79.6 µM (active)
O=C1NCN(c2ccccc2)C12CCN(CCCOc1ccc(F)cc1)CC2,inactive,,inactive,inactive,inactive,inactive,0.601 µM (active),inactive,0.347 µM (active),inactive
CCOc1nc(F)cc2nc(S(=O)(=O)Nc3c(Cl)cccc3Cl)nn12,inactive,,inactive,inactive,71 µM (active),inactive,inactive,,inactive,inactive
C/C(=C\c1ccccc1)[N+](=O)[O-],inactive,inactive,inactive,inactive,35.6 µM (active),35.6 µM (active),inactive,44.8 µM (active),,
CC(=O)C(C)(C)C,inactive,,inactive,inactive,inactive,37 µM (active),inactive,inactive,inactive,
O=C1C(=O)c2cccc3cccc1c23,inactive,inactive,,inactive,,8.93 µM (active),inactive,inactive,,39.9 µM (active)
Nc1nc(=S)[nH][nH]1,inactive,inactive,,inactive,31.7 µM (active),,inactive,inactive,44.8 µM (active),25.2 µM (active)
C=CCOC(C)=O,inactive,,inactive,inactive,55.6 µM (active),,inactive,inactive,inactive,70 µM (active)
C[N+](C)(C)CCCl,inactive,,inactive,inactive,inactive,inactive,inactive,inactive,inactive,
CS/C(C)=N/OC(=O)N(C)SN(C)C(=O)O/N=C(\C)SC,1.42 µM (active),5.03 µM (active),0.71 µM (active),31.7 µM (active),79.6 µM (active),,,inactive,,71 µM (active)
CN(C)c1ccc(N(C)C)cc1,40 µM (active),,40 µM (active),inactive,20.1 µM (active),40 µM (active),inactive,35.7 µM (active),20.1 µM (active),
O=C1c2ccccc2C(=O)C1C(=O)C(c1ccccc1)c1ccccc1,inactive,inactive,inactive,inactive,1.38 µM (active),15.5 µM (active),inactive,inactive,,21.9 µM (active)
BrCC(Br)C1CCC(Br)C(Br)C1 (stereo unspecified),inactive,inactive,inactive,inactive,31.6 µM (active),,,inactive,,11.2 µM (active)
Clc1cccc2ccccc12,inactive,,inactive,inactive,inactive,,inactive,inactive,inactive,
CC1CC(CC2CCC(N)C(C)C2)CCC1N (stereo unspecified),inactive,,inactive,inactive,inactive,32.2 µM (active),inactive,2.87 µM (active),12.8 µM (active),inactive
CCBr,inactive,inactive,inactive,inactive,,,inactive,inactive,,
CCCN(CCCl)c1c([N+](=O)[O-])cc(C(F)(F)F)cc1[N+](=O)[O-],inactive,inactive,inactive,inactive,20 µM (active),12.6 µM (active),inactive,22.4 µM (active),,
C=CC(=O)OC(C)(C)C,inactive,,inactive,inactive,,2.43 µM (active),inactive,inactive,inactive,30.6 µM (active)
CCOP(=S)(OCC)SCSCC,63.3 µM (active),inactive,,inactive,35.6 µM (active),22.4 µM (active),inactive,6.33 µM (active),,20 µM (active)
NC(=O)CI,,inactive,inactive,inactive,63.8 µM (active),35.9 µM (active),inactive,inactive,63.8 µM (active),80.4 µM (active)
CN1C(=O)C(O)N=C(c2ccccc2)c2cc(Cl)ccc21 (stereo unspecified),,inactive,inactive,,,,,,,
O=S(=O)(Cl)c1ccccc1,inactive,,inactive,inactive,inactive,inactive,inactive,inactive,,

SMILES,Potency [1],Potency [2],Potency [3],Potency [4],Potency [5],Potency [6],Potency [7],Potency [8],Potency [9],Potency [10]
O=[Se]=O,inactive,,inactive,inactive,,inactive,inactive,inactive,inactive,
Cl/C=C\C[N+]12CN3CN(CN(C3)C1)C2,,inactive,inactive,inactive,inactive,inactive,inactive,inactive,71 µM (active),inactive
O=[N+]([O-])c1cc(C(F)(F)F)cc([N+](=O)[O-])c1Cl,inactive,,inactive,inactive,17.9 µM (active),,inactive,inactive,17.9 µM (active),
CNP(=O)(OC)Oc1ccc(C(C)(C)C)cc1Cl (stereo unspecified),,79.6 µM (active),31.7 µM (active),inactive,35.6 µM (active),35.6 µM (active),inactive,inactive,71 µM (active),8.94 µM (active)
O=C=Nc1ccc(Cl)cc1,,inactive,inactive,inactive,7.96 µM (active),,inactive,inactive,inactive,2 µM (active)
CCCCN(N=O)C(=N)N[N+](=O)[O-],,inactive,inactive,inactive,inactive,40.8 µM (active),inactive,,,inactive
COC(=O)C(Cl)C(=O)OC,,inactive,inactive,inactive,inactive,inactive,inactive,inactive,inactive,
CCCCN=C=O,,inactive,inactive,inactive,inactive,,inactive,inactive,inactive,35.2 µM (active)
C=CC(=O)NCNC(=O)C=C,,inactive,inactive,inactive,,46.5 µM (active),inactive,inactive,3.56 µM (active),
COP(=S)(OC)Oc1cc(Cl)c(I)cc1Cl,inactive,,,inactive,3.99 µM (active),12.6 µM (active),,20 µM (active),inactive,2.24 µM (active)
Nc1ccc([N+](=O)[O-])cc1[N+](=O)[O-],,inactive,inactive,inactive,inactive,6.92 µM (active),inactive,inactive,,inactive
CC(C)(C)C(O)C(Oc1ccc(Cl)cc1)n1cncn1 (stereo unspecified),inactive,,inactive,inactive,33.6 µM (active),,inactive,,,0.796 µM (active)
COP(=S)(Oc1cc(Cl)c(Br)cc1Cl)c1ccccc1 (stereo unspecified),63.3 µM (active),,,8.94 µM (active),0.796 µM (active),15.9 µM (active),inactive,7.1 µM (active),,0.224 µM (active)
O=C1C(Cl)C(CCl)CN1c1cccc(C(F)(F)F)c1 (stereo unspecified),,inactive,inactive,inactive,inactive,1 µM (active),,inactive,,8.94 µM (active)
CC(=O)c1cc2c(cc1C)C(C)(C)C(C)CC2(C)C (stereo unspecified),,inactive,inactive,inactive,35.6 µM (active),,13.8 µM (active),25.2 µM (active),inactive,
CCOC(=O)[C@]1(c2ccccc2)Oc2ccccc2[C@@H]1N,79.6 µM (active),,,inactive,,63.3 µM (active),3.09 µM (active),,0.2 µM (active),
Clc1ccc(C2(Cn3cncn3)CC(Br)CO2)c(Cl)c1 (stereo unspecified),inactive,,,inactive,5 µM (active),31.5 µM (active),,0.126 µM (active),31.5 µM (active),
Brc1ccc(Oc2ccccc2)cc1,,inactive,inactive,inactive,,25.2 µM (active),inactive,inactive,inactive,81.7 µM (active) and 31.7 µM (active)
N#CCc1ccccc1,inactive,,inactive,inactive,inactive,,inactive,inactive,,inactive
O=C(OC1CCCCC1)c1ccccc1C(=O)OC1CCCCC1,,inactive,inactive,inactive,26.5 µM (active),37.5 µM (active),,11.9 µM (active),inactive,
C(=NC1CCCCC1)=NC1CCCCC1,,inactive,inactive,inactive,inactive,inactive,inactive,inactive,63.3 µM (active),
O=C(CBr)c1ccccc1,,inactive,inactive,inactive,,63.7 µM (active),inactive,inactive,2.53 µM (active),56.7 µM (active)
O=C(NC(=O)c1c(F)cccc1F)Nc1ccc(OC(F)(F)C(F)OC(F)(F)F)c(Cl)c1 (stereo unspecified),inactive,,inactive,inactive,19.5 µM (active),,inactive,inactive,inactive,
CN1[C@@H]2CC[C@H]1CC(OC(=O)c1cc(Cl)cc(Cl)c1)C2 (stereo partly specified),,inactive,inactive,inactive,inactive,,7.56 µM (active),inactive,0.055 µM (active),inactive
CC/C(=N\OC/C=C/Cl)C1=C(O)CC(C2CCOCC2)CC1=O (stereo unspecified),,inactive,inactive,inactive,31.7 µM (active),,inactive,31.7 µM (active),inactive,70.9 µM (active)
O=C1CN=C(c2ccccc2)c2cc(Cl)ccc2N1CC1CC1,inactive,,29.7 µM (active),inactive,26.4 µM (active),,,,,6.64 µM (active)
CCOP(=O)(OCC)SCCSCC,3.4 µM (active) and 7.96 µM (active),,3.03 µM (active) and 10 µM (active),17 µM (active) and 35.6 µM (active),inactive,34 µM (active),inactive,inactive,,21.4 µM (active) and 35.6 µM (active)
